Sampled rows, rich in hits. Any-hit rate of the full collection: about 3.3%.
Vaccinia Venus: inhibitors of vaccinia virus (Venus reporter); Vaccinia virus Venus reporter expression, fluorescence; Potency, µM (titrated, usually from 36.5 µM), for inactives: at the top dose activity change, negative = inhibition, hits mostly inhibitors; 330,000 tested, 0.46% active; AID 720580; calls by dose curve; tested in A549 cells; also: nearly all actives have a fitted effect of over 30% in size
VACV mCherry inh: vaccinia inhibition (mCherry reporter); Potency, µM (highest dose often 36.5 µM), inactives show at the top dose activity change, negative = inhibition, usual class: inhibitors; 310,000 tested, 0.63% active; AID 720579; Vaccinia virus mCherry reporter infection, fluorescence; calls by dose curve; tested in A549 cells; also: nearly all actives have a fitted effect of over 35% in size
HCV inh: inhibitors of hepatitis C virus infection; 340,000 tested, 3.4% active; Potency, µM (titrated, usually from 41.8 µM), for inactives: top-dose activity change, negative = inhibition, hits mostly inhibitors; AID 651820; Huh7.5.1 HCVcc-Cre infection, luciferase reporter, 44 h; active = well fitted inhibition curve with a large enough effect; inconclusive = small, poorly fitted or top-dose-only effect, or another doubt; inactive = no such curve, though single readings can be large or run the other way
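Whole-lifecycle infectious HCVcc-Cre system; cells 1,000/well, compound then virus (~0.5 moi) added 4 h after plating, 44 h culture. Luciferase read 15 sec following 15 min substrate incubation, room temp.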
Active calls of the source: *; i = inactive; u = inconclusive; x = not tested or not shown; [ ] = remark or other dose. % is scaled to controls: 0 for no effect and ±100 for the full control effect; potency is read from the fitted curve at half-maximal effect.

SMILES | Vaccinia Venus | VACV mCherry inh | HCV inh
C=C(C)CNC(=S)N/N=C/c1ccco1 | 12.0% | u | 5.2%
CC(C)c1nnc(N2C(=O)c3oc4ccccc4c(=O)c3C2c2ccccc2F)s1 (stereo not drawn) | -4.4% | -1.0% | x
CCC1CN(C(=O)N2CCC(C(=O)NCc3ccc(OC)cc3OC)CC2)c2ccccc2O1 (stereo not drawn) | x | x | -27.0%
O=C(CSc1cc(Cl)ccc1Cl)NC1CCCC1 | 0.0% | -10.6% | -1.5%
Cc1ccc(-c2cc3ccccc3nc2N2CCOCC2)cc1 | -6.3% | i | 10µM*
N#CC(C#N)=NNc1ccc(OC(F)(F)F)cc1 | -3.8%[60.7 µM] | -8.2%[60.7 µM] | x
COC(=O)C[C@H]1c2cc(F)ccc2S(=O)(=O)N1C1CC1 | -7.4% | -9.8% | x
CC(=O)Nc1cc(C(=O)NCc2ccc(C)cc2)ccc1S(=O)(=O)c1ccc(Cl)cc1 | -7.0% | -6.7% | x
FC(F)(F)c1cc(-c2ccccc2)nc(N2CCCCCC2)n1 | 8.6% | x | 4.1%
Cc1ccc2oc(-c3ccc(C)c(NC(=O)COc4ccccc4C)c3)nc2c1 | -20.7% | -7.8% | x
Cc1cc(C)cc(NC2=C(c3ccccc3)C(=O)c3ccccc32)c1 | -10.1% | -11.0% | x
COCCCNc1oc(/C=C/c2cc(OC)c(OC)c(OC)c2)nc1C#N | -10.3% | -7.9% | x
COCCNC(=O)Cn1cnc2c(cnn2-c2ccc(OC)cc2)c1=O | x | x | 10.4%
COc1ccc(CNS(=O)(=O)c2cc(C(=O)Nc3cc(Cl)cc(Cl)c3)ccc2F)cc1 | -19.3% | i | x
Fc1ccccc1Oc1nc(-c2ccncc2)nc2ccccc12 | x | x | 0.562µM*
CCOCCCNC(=O)c1ccc(Cn2c(=O)c3cccn3c3cccnc32)cc1 | -14.2% | -28.2% | x
COc1ccc(NC(=O)CCS(=O)(=O)c2ccc3c(c2)CCN3C(C)=O)cc1 | x | x | 10.7%
Cc1cc(-c2ccc(C(C)C)c(S(=O)(=O)N3CCN(c4ccccn4)CC3)c2)on1 | x | x | 11.2µM*
CC[N+](C)(C)c1ccc(/C=C/c2ccncc2)cc1 | i | 140.2% | x
CCOc1ccccc1Nc1cc(C)c2cccc(C)c2n1 | -13.1% | -11.1% | 7.94µM*
O=C(NCc1ccccn1)c1cnn(-c2ncc3c(n2)-c2ccccc2CC3)c1C1CC1 | -8.7% | -14.1% | x
CC1CCCCN1CCCNC(=O)c1sc2ncccc2c1-n1cccc1 (stereo not drawn) | -14.0% | -9.4% | x
COC(=O)c1ccc(NC(=O)CC2C(=O)N(c3cccc(F)c3)C(=O)N2CC(C)C)cc1 (stereo not drawn) | 4.9% | 6.9% | x
CCOC(=O)NCc1ccccc1 | -16.4% | i | 2.82µM*
O=C1CCC[C@@H]2CC(N(Cc3cc4ccccc4s3)c3ccccc3)C[C@@H]3CCN1[C@H]23 (stereo partly drawn) | -10.6% | i | x
SMILES | Vaccinia Venus | VACV mCherry inh | HCV inh
COc1ccccc1C=NN=C(NN=Cc1ccccc1OC)NN=Cc1ccccc1OC | u | u | 12.6µM*
CCOC(=O)c1c(C)[nH]c(C(=O)N/N=C/c2cccc(OC)c2)c1C | u | u | 22.4µM*
Cc1ccc2nc(C)cc(N/N=C/c3cccc(O)c3)c2c1 | u | -24.5% | -16.1%
COc1ccc(Cc2noc(CN(C)CC(O)c3ccccc3)n2)cc1OC (stereo not drawn) | 0.0% | i | 1.3%
CN1CCN(c2nc(-c3ccc(Br)cc3)nnc2-c2ccccc2)CC1 | -27.5% | u | u
CC(C)c1ccc(/C=N/NC(=O)c2nnn(-c3nonc3N)c2CSC2=NCCS2)cc1 | u | u | 11.2µM*
CC(C)CC(N)c1csc(Nc2ncccn2)n1 (stereo not drawn) | u | 7.94µM* | x
O=C1CC2(CCCC2)C(=O)N1CN1CCN(S(=O)(=O)c2ccc(Cl)c(Cl)c2)CC1 | -7.2% | -1.5% | u
Cn1nc(C(=O)N2CCN(c3ccccn3)CC2)c2ccccc2c1=O | -8.7% | -14.9% | -17.3%
CC(=O)c1c(C)oc2c1cc(NS(=O)(=O)c1ccc(C(C)(C)C)cc1)c1ccccc12 | -8.8% | -15.2% | x
CSc1ccc(CCNC(=O)c2cccc3c2C(=O)N(C2CCCCC2)C3)cc1 | x | x | 11.2µM*
Cc1cnc(SCc2ccccn2)nc1C1CCCN(C(=O)c2cccc(-c3cccc(F)c3)c2)C1 (stereo not drawn) | u | 10µM* | x
C/C(=N\NC(=O)C1(C)CC1(Br)Br)c1cccc(NC(=O)C(C)(C)C)c1 (stereo not drawn) | -5.5% | -12.8% | -4.6%
CN1CCN(C(=O)c2ccc3c(c2)NC(=O)/C(=C/c2ccccc2)S3)CC1 | x | x | 11.2µM*
COc1ccc2[nH]cc(CCNc3ncncc3-c3ccc(N(C)C)cc3)c2c1 | 3.7% | 12.0% | x
S=C1NC2=C(CCC/C2=C\c2ccccc2)C(c2ccccc2)N1 (stereo not drawn) | 3.2% | i | u
COc1cc2ccccc2cc1C(=O)N(CCN(C)C)c1nc2ccc(C)cc2s1 | -24.5% | -5.0% | 6.31µM*
COc1ccc(CCNC(=O)c2ccc3c(c2)N(Cc2ccc(Cl)cc2)CCS3)c(OC)c1 | -17.5% | -22.7% | x
CCN1CCN(c2ccc(NC(=O)c3ccc(OC)c(S(=O)(=O)N4CCCC4)c3)cc2)CC1 | x | x | -9.1%
CCCCCOc1ccc(NC(=O)CSc2cccc3cccnc23)cc1 | 7.2% | -10.2% | 0.8%
CCCCN(CC)Cc1ccc(CNS(=O)(=O)c2cc3c(cc2Cl)NC(=O)CO3)o1 | -8.2% | i | x
Cc1oc2ncn(C)c(=O)c2c1C(=O)NC(C)c1ccccc1 (stereo not drawn) | -12.5% | -7.0% | x
O=C(CCC1CCN(C(=O)c2ccccc2Cl)CC1)NCc1ccc(F)cc1 | -14.8% | -17.7% | -1.5%
O=C(COC(=O)c1cc(S(=O)(=O)N2CCCCC2)ccc1N1CCOCC1)c1ccccc1 | -5.5% | -18.7% | -8.7%
COc1ccc(OC)c(CN2CCCC(c3nc(-c4ccncc4)ncc3-c3ccccc3C)C2)c1 (stereo not drawn) | -6.8% | -4.4% | x
O=C(CSc1nnc(-c2cc3ccccc3cc2O)n1Cc1ccco1)c1ccc(F)cc1 | x | x | 15.8µM*
CCCCCc1cc(=O)oc2c(C(CCN3CCCCC3)c3ccc4c(c3)OCO4)c(OC)cc(OC)c12 (stereo not drawn) | 14.1µM* | u | u
CNC(=O)COc1coc(CN2CCN(c3ccccc3OC)CC2)cc1=O | -16.4% | -20.8% | 6.1%
CC1(C)C=Cc2c(c3c(c4c(=O)c(-c5ccc(O)cc5)coc24)OC(C)(C)CC3)O1 | -25.1% | -29.3% | -60.5%
O=C(NC(=S)Nc1ccc(N2CCOCC2)cc1)c1ccc2c(c1)OCCO2 | x | x | 7.94µM*
